{"source": "paper PMC4336329", "about": "(PLoS ONE, 2015)", "note": "Among all 310,000 compounds or so, about 14,000 (4.5%) showed an effect of 50% or more. Effects have a minus sign here. Shown is part of a subset that was picked to be rich in strong results.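 Note: peak tail current of the secondary pulse compared with the same well before compound.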", "data": [{"target": "human ether-à-go-go-related gene (hERG) potassium channel (human, UniProt Q12809)", "sequence (Q12809 whole entry, looked up)": "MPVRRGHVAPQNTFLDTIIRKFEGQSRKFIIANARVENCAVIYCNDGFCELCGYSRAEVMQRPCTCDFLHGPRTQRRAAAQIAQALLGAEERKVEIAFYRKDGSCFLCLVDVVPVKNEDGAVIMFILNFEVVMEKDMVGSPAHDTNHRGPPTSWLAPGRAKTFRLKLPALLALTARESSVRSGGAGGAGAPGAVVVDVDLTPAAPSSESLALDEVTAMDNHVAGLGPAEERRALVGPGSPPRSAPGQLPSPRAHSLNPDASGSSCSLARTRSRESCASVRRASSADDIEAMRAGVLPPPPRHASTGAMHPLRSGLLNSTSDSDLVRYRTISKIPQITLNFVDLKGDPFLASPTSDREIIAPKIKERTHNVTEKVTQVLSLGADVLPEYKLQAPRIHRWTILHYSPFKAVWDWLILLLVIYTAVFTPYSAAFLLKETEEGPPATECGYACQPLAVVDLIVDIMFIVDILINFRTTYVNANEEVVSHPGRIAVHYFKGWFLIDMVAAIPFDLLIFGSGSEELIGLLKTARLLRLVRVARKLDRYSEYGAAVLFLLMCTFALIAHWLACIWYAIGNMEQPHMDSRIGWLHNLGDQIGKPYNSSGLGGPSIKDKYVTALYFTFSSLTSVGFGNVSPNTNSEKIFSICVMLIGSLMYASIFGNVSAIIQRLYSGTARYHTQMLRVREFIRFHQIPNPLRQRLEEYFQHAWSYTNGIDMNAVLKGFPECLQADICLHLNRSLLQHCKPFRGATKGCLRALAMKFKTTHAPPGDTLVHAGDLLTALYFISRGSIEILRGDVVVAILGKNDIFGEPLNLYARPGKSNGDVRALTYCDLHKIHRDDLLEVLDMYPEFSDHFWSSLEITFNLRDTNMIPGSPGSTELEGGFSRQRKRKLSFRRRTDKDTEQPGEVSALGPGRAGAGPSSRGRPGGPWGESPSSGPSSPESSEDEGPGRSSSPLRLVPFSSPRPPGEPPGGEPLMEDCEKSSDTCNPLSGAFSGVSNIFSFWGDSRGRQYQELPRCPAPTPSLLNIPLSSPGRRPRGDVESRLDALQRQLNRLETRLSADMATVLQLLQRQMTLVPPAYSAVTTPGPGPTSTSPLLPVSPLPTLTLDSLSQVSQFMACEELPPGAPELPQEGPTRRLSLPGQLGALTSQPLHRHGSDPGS", "assay": "primary screen, population patch clamp on CHO cells stably expressing hERG; higher = less effect of the substance", "units": {"hERG current change (%, negative = inhibition) at 10uM": "%"}, "values": [{"molecule": "COc1cccc(NC(=O)N(CCCN2CCOCC2)C(C)c2cc3cccc(OC)c3o2)c1", "note": "(stereo not drawn)", "hERG current change (%, negative = inhibition) at 10uM": -29.4}, {"molecule": "COc1ccccc1C(=O)NC(CCSC)C(=O)N1CCC(Cc2ccccc2)CC1", "note": "(stereo not drawn)", "hERG current change (%, negative = inhibition) at 10uM": -23.1}, {"molecule": "COc1ccc(CN2CCC(C(N)=O)CC2)cc1OCc1ccccc1.O=C(O)C(=O)O", "hERG current change (%, negative = inhibition) at 10uM": -19.1}, {"molecule": "Cc1ncc(CN2CCC(n3nccc3NC(=O)c3ccccc3)CC2)s1", "hERG current change (%, negative = inhibition) at 10uM": -19}, {"molecule": "O=[N+]([O-])c1ccc(Sc2cc[n+]([O-])c3ccccc23)c([N+](=O)[O-])c1", "hERG current change (%, negative = inhibition) at 10uM": -65.3}, {"molecule": "O=C(NCCN1CCCCC1)c1cc(Cl)ccc1Cl", "hERG current change (%, negative = inhibition) at 10uM": 1.65}, {"molecule": "Cc1nn(CCCC(=O)N2CCc3ccccc3C2)c(=O)c2cc3sccc3n12", "hERG current change (%, negative = inhibition) at 10uM": -75.5}, {"molecule": "O=C(CN1C(=O)c2cccc3cccc(c23)C1=O)N1CCCCCC1", "hERG current change (%, negative = inhibition) at 10uM": 9.58}, {"molecule": "CCOc1cc(/C=N/Nc2cc(C)nc3ccc(C)cc23)ccc1O", "hERG current change (%, negative = inhibition) at 10uM": 11.1}, {"molecule": "CCc1ccc(NC(=O)C2CCN(c3ncnc4c3nc3n4CCCCC3)CC2)cc1", "hERG current change (%, negative = inhibition) at 10uM": -6.35}, {"molecule": "O=C1Nc2ccc(F)cc2C12Nc1ccccc1-c1nnc(SCc3ccccc3)nc1O2", "note": "(stereo not drawn)", "hERG current change (%, negative = inhibition) at 10uM": -13.2}, {"molecule": "COc1ccc(Cl)cc1S(=O)(=O)N1CCC(C(=O)NC2CCCC2)CC1", "hERG current change (%, negative = inhibition) at 10uM": -21.2}, {"molecule": "CCOC(=O)C1CCN(C(=O)COc2ccc(Br)cc2)CC1", "hERG current change (%, negative = inhibition) at 10uM": -32.1}, {"molecule": "CS(=O)(=O)NCc1nnc(SCC(=O)NC2CCCCC2)n1-c1ccc(F)cc1", "hERG current change (%, negative = inhibition) at 10uM": 11.6}, {"molecule": "O=C(Cn1c(NCCO)nc2ccccc21)NCC(F)(F)F", "hERG current change (%, negative = inhibition) at 10uM": 10.4}, {"molecule": "C/C(CCc1ccco1)=N/NC(=O)CCC(=O)Nc1ccc(Br)cc1", "hERG current change (%, negative = inhibition) at 10uM": 10.2}, {"molecule": "Cc1cccc(CN2CCc3c([nH]c4ccccc34)C2CC(C)C)n1", "note": "(stereo not drawn)", "hERG current change (%, negative = inhibition) at 10uM": -3.98}, {"molecule": "CCn1c(SCC(=O)N2CCc3ccccc32)nnc1-c1c[nH]c2ccccc12", "hERG current change (%, negative = inhibition) at 10uM": 11.8}, {"molecule": "CCCCn1c(=N)n(CC(O)COc2cccc(C)c2)c2ccccc21.Cl", "note": "(stereo not drawn)", "hERG current change (%, negative = inhibition) at 10uM": -72.6}, {"molecule": "CCOc1ccc(-c2c[n+]3c(n2-c2ccccc2)CCCCC3)cc1.[Br-]", "hERG current change (%, negative = inhibition) at 10uM": -64.7}, {"molecule": "COc1ccccc1C(=O)COC(=O)CNC(=O)c1ccc(Br)o1", "hERG current change (%, negative = inhibition) at 10uM": -50.7}, {"molecule": "COc1ccc(Cl)cc1NC(=O)NC1CCCCC1", "hERG current change (%, negative = inhibition) at 10uM": 10.3}, {"molecule": "CCN(C(=O)COC(=O)c1cc(S(=O)(=O)Nc2c(C)n(C)n(-c3ccccc3)c2=O)ccc1Cl)C1CCCCC1", "hERG current change (%, negative = inhibition) at 10uM": -49.9}, {"molecule": "CCS(=O)(=O)c1ncc(Cl)c(C(=O)Nc2ccc(S(=O)(=O)N(C)c3ccccc3)cc2)n1", "hERG current change (%, negative = inhibition) at 10uM": 15.5}, {"molecule": "CC(=O)Nc1ccc(S(=O)(=O)N(C)CC(=O)OCC(=O)Nc2ccc3c(c2)OCO3)cc1", "hERG current change (%, negative = inhibition) at 10uM": 9.31}, {"molecule": "O=C(Cc1ccc(S(=O)(=O)N2CCOCC2)s1)N1CCN(S(=O)(=O)c2cccc(Cl)c2)CC1", "hERG current change (%, negative = inhibition) at 10uM": -5.33}, {"molecule": "Cc1nc2ccc(Br)cn2c1NC(C)(C)C", "hERG current change (%, negative = inhibition) at 10uM": -20.9}, {"molecule": "CCc1ccc(-c2nc(CN3CCC(C(=O)NCc4ccc(F)cc4)CC3)c(C)o2)cc1", "hERG current change (%, negative = inhibition) at 10uM": -50.5}, {"molecule": "COc1ccc(NC(=O)CSc2nnc(-c3ccccc3)n2N)cc1", "hERG current change (%, negative = inhibition) at 10uM": -4.04}, {"molecule": "Cc1occc1C(=O)NNS(=O)(=O)c1ccc([N+](=O)[O-])cc1", "hERG current change (%, negative = inhibition) at 10uM": 10.5}, {"molecule": "CCn1c(NC(=O)c2ccccc2)nc2ccccc21", "hERG current change (%, negative = inhibition) at 10uM": 4.47}, {"molecule": "Cc1ccn2c(NCc3ccccc3)c(-c3cccs3)nc2c1", "hERG current change (%, negative = inhibition) at 10uM": 12.5}, {"molecule": "O=C(c1ccc(F)cc1)N1CCC(C(=O)N2CCN(S(=O)(=O)c3cccc([N+](=O)[O-])c3)CC2)CC1", "hERG current change (%, negative = inhibition) at 10uM": -34.5}, {"molecule": "CCOc1ccc(CNc2ccc3c(c2)ncn3C)cc1", "hERG current change (%, negative = inhibition) at 10uM": -46.6}, {"molecule": "Nn1c(SCC(=O)NC2CCCCC2)nnc1-c1ccco1", "hERG current change (%, negative = inhibition) at 10uM": 4.3}, {"molecule": "Cc1ccc(C(=O)Nc2ccc(Br)c(C(F)(F)F)c2)cc1", "hERG current change (%, negative = inhibition) at 10uM": 4.38}, {"molecule": "O/N=C1\\CCSc2ccc(F)cc21", "hERG current change (%, negative = inhibition) at 10uM": -6.52}, {"molecule": "N#Cc1ccc(OCC(O)CN2CCN(CC(O)COc3ccc(C#N)cc3)CC2)cc1", "note": "(stereo not drawn)", "hERG current change (%, negative = inhibition) at 10uM": -86.1}, {"molecule": "NC(=O)c1ccc(Cn2c(C(=O)c3ccc(Cl)cc3)c3ccccc3[n+]2[O-])cc1", "hERG current change (%, negative = inhibition) at 10uM": -9.74}, {"molecule": "CC(C)O.CCCC1(CCC)NC(=O)N(CC(=O)N2CCN(C(=O)c3ccco3)CC2)C1=O", "hERG current change (%, negative = inhibition) at 10uM": 5}, {"molecule": "O=C(Nc1ccc(F)c(Cl)c1)C1CCCN(C2=NS(=O)(=O)c3ccccc32)C1", "note": "(stereo not drawn)", "hERG current change (%, negative = inhibition) at 10uM": -63}, {"molecule": "CCC(Cc1ccccc1)NC(=O)/C=C/c1ccco1", "note": "(stereo not drawn)", "hERG current change (%, negative = inhibition) at 10uM": 9.2}, {"molecule": "Cc1ccc2c(c1)[C@@H]1CN(C)CC[C@@H]1N2S(=O)(=O)c1ccc(F)cc1.Cl", "hERG current change (%, negative = inhibition) at 10uM": -29.1}, {"molecule": "COc1ccc2[nH]c3c(NCCCN4CCCC4=O)ncnc3c2c1", "hERG current change (%, negative = inhibition) at 10uM": -14.6}, {"molecule": "c1ccc(-c2nc(NCc3ccco3)c3ccccc3n2)nc1", "hERG current change (%, negative = inhibition) at 10uM": -62.9}, {"molecule": "CCCN(CCC)CCCNC(=O)c1cn(CC)c2ccc(S(=O)(=O)N(C)C3CCCCC3)cc2c1=O", "hERG current change (%, negative = inhibition) at 10uM": -74.3}, {"molecule": "COC(=O)C(C#N)c1nc2ccccc2nc1N1CCN(Cc2ccc3c(c2)OCO3)CC1", "note": "(stereo not drawn)", "hERG current change (%, negative = inhibition) at 10uM": -2.48}, {"molecule": "S=C(NC1CCCCC1)NC1CC2CCC(C1)N2Cc1ccccc1", "note": "(stereo not drawn)", "hERG current change (%, negative = inhibition) at 10uM": -33.4}, {"molecule": "C/C(=N\\Nc1ccccn1)c1ccc(OC(F)F)cc1", "hERG current change (%, negative = inhibition) at 10uM": -71.3}, {"molecule": "N#CCCN(CCN1CCCC1)S(=O)(=O)c1ccc(-c2ccc([N+](=O)[O-])cc2)cc1", "hERG current change (%, negative = inhibition) at 10uM": -79.1}, {"molecule": "CCN(CCN1CCCC1)C(=O)C1CCC(=O)N(CCCN2CCOCC2)C1", "note": "(stereo not drawn)", "hERG current change (%, negative = inhibition) at 10uM": 12.8}, {"molecule": "COc1ccc(Nc2nc(NCc3ccco3)nc(N/N=C/c3ccccc3F)n2)cc1", "hERG current change (%, negative = inhibition) at 10uM": -12.3}, {"molecule": "COc1cc(S(=O)(=O)NCc2cccnc2)ccc1F", "hERG current change (%, negative = inhibition) at 10uM": -5.7}, {"molecule": "CSc1ccc(/C=C(\\NC(=O)c2ccc(C)cc2)C(=O)NN)cc1", "hERG current change (%, negative = inhibition) at 10uM": -10.9}, {"molecule": "COc1ccc2[nH]c3c(NCCN4CCCCC4)ncnc3c2c1", "hERG current change (%, negative = inhibition) at 10uM": -55.9}, {"molecule": "O=C(N/N=C/c1cc([N+](=O)[O-])ccc1O)c1cccc(N2CCCC2=O)c1", "hERG current change (%, negative = inhibition) at 10uM": 3.22}, {"molecule": "Cc1cc(C)n(CC(O)COCc2ccco2)n1", "note": "(stereo not drawn)", "hERG current change (%, negative = inhibition) at 10uM": -3.37}, {"molecule": "CC1Cc2ccccc2N1C(=O)c1ccc(Br)o1", "note": "(stereo not drawn)", "hERG current change (%, negative = inhibition) at 10uM": -13.1}, {"molecule": "COc1cc(O)c(C(CCN2CCCC(C)C2)c2ccc(N(C)C)cc2)c(OC)c1", "note": "(stereo not drawn)", "hERG current change (%, negative = inhibition) at 10uM": -29.5}, {"molecule": "O=C(NCCCN1CCOCC1)c1onc(CSc2ccncc2)c1C(=O)NCCCN1CCOCC1", "hERG current change (%, negative = inhibition) at 10uM": -5.25}]}]}
